# Test results: article PMC7862700, “An all-to-all approach to the identification of sequence-specific readers for epigenetic DNA modifications on cytosine”
# What was measured:
# Assay in all cases: DAPPL (digital affinity profiling via proximity ligation, sequencing); 10 mM Tris-HCl pH 7.5, 50 mM NaCl, 1 mM DTT, 4% glycerol, room temperature, 30 min; GST-TFs on glutathione beads, 16-mer random dsDNA library, 0.1% formaldehyde crosslink after washing; high values mean tight binding
# FLI1 = molecular target: T1, FLI1 (Homo sapiens, UniProt Q01543 1-452); conditions: protein: recombinant; tags: N-terminal GST; dsDNA, one strand shown
# T1 sequence: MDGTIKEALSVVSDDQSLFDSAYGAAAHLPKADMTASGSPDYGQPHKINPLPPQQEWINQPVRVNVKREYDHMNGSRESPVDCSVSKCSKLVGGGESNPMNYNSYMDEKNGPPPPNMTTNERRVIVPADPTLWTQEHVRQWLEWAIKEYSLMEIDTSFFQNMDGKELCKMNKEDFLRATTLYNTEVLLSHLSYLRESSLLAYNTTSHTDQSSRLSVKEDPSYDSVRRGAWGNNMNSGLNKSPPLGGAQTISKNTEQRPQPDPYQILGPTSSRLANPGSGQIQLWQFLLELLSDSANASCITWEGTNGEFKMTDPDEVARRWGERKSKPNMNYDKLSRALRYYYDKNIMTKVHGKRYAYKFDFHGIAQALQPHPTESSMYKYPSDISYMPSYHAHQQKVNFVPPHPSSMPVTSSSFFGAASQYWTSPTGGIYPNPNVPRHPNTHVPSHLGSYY
# Procedure, shortened: (§1)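 GST fusions of human transcription factors were expressed in yeast and captured with glutathione beads. Once given DNA barcodes and pooled alongside a tag-only sample, they were incubated for 30 min at room temperature with 200 nmole of a random double-stranded 16-mer DNA library in Tris/NaCl/DTT/glycerol buffer, then washed, crosslinked (0.1% formaldehyde), proximity-ligated, PCR-amplified and sequenced on an Illumina NextSeq500. The binding signal of each hexamer is its read frequency for a factor divided by its frequency for the tag-only sample.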
# ELK1 = molecular target: T2, ELK1 (Homo sapiens, UniProt P19419 1-428); conditions: protein: recombinant; tags: N-terminal GST; dsDNA, one strand shown
# T2 sequence: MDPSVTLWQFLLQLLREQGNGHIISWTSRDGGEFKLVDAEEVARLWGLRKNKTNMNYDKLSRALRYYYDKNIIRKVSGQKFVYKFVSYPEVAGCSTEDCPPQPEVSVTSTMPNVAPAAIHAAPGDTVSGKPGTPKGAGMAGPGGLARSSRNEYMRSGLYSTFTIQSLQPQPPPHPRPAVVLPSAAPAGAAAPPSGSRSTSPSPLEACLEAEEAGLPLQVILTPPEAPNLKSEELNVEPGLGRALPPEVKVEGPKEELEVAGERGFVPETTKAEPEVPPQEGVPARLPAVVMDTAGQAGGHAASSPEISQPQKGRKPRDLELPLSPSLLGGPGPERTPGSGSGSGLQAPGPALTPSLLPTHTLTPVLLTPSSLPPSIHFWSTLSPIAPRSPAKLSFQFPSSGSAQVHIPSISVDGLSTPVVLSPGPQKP
# Procedure, shortened: as §1
# GABPA = molecular target: T3, GABPA (Homo sapiens, UniProt Q06546 1-454); conditions: protein: recombinant; tags: N-terminal GST; dsDNA, one strand shown
# T3 sequence: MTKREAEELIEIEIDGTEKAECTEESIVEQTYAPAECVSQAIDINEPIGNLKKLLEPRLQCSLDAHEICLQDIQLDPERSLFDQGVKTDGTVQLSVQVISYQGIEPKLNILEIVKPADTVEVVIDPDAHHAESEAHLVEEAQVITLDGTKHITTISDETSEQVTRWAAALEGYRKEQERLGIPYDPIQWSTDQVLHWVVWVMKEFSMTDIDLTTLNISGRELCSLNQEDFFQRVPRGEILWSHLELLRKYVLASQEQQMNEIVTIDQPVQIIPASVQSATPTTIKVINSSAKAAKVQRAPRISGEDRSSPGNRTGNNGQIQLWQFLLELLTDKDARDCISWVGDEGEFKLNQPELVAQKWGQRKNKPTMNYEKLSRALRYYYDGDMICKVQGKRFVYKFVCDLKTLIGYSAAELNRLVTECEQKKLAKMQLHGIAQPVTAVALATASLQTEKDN
# Procedure, shortened: as §1
# ERG = molecular target: T4, ERG (Homo sapiens, UniProt P11308 1-479); conditions: protein: recombinant; tags: N-terminal GST; dsDNA, one strand shown
# T4 sequence: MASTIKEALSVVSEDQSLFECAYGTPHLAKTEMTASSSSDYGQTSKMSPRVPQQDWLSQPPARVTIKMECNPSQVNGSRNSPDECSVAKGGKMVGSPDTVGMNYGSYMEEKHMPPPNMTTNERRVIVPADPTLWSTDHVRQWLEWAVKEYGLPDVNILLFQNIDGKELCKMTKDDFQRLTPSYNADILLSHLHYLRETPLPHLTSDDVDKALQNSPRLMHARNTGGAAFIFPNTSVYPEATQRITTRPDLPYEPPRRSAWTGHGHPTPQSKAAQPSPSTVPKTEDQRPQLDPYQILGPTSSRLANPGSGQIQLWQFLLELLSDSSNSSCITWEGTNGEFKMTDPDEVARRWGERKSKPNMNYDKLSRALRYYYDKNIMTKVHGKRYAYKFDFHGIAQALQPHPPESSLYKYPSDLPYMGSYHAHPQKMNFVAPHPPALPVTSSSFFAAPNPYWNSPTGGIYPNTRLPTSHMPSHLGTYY
# Procedure, shortened: as §1
# ELF1 = ELF1 (Homo sapiens, UniProt P32519 1-619); conditions: protein: recombinant; tags: N-terminal GST; dsDNA, one strand shown
# Procedure, shortened: as §1
# EHF = molecular target: T5, EHF (Homo sapiens, UniProt Q9NZC4 1-300); conditions: protein: recombinant; tags: N-terminal GST; dsDNA, one strand shown
# T5 sequence: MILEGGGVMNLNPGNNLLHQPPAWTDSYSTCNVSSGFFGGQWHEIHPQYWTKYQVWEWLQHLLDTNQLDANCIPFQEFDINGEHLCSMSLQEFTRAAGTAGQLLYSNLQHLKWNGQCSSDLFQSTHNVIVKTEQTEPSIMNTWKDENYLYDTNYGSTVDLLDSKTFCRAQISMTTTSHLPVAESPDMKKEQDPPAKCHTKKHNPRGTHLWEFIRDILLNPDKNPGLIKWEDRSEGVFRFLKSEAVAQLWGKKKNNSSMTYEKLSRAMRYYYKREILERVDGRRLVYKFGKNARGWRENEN
# Procedure, shortened: as §1
# SPI1 = SPI1 (Homo sapiens, UniProt P17947 1-270); conditions: protein: recombinant; tags: N-terminal GST; dsDNA, one strand shown
# Procedure, shortened: as §1
# SPIB = SPIB (Homo sapiens, UniProt Q01892 1-262); conditions: protein: recombinant; tags: N-terminal GST; dsDNA, one strand shown
# Procedure, shortened: as §1
# ELK3 = molecular target: T6, ELK3 (Homo sapiens, UniProt P41970 1-407); conditions: protein: recombinant; tags: N-terminal GST; dsDNA, one strand shown
# T6 sequence: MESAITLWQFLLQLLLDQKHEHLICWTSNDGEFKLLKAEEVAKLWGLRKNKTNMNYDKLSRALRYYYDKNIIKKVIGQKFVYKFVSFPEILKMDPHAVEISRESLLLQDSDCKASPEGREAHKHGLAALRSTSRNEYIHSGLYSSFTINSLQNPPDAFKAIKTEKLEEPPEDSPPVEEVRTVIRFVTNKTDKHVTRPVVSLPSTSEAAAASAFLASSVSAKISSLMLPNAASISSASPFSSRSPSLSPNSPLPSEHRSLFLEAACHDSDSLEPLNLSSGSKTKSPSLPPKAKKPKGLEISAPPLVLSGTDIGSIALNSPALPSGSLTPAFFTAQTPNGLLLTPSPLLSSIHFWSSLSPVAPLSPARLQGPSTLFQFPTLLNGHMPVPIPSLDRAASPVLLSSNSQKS
# Procedure, shortened: as §1
# FEV = molecular target: T7, FEV (Homo sapiens, UniProt Q99581 1-238); conditions: protein: recombinant; tags: N-terminal GST; dsDNA, one strand shown
# T7 sequence: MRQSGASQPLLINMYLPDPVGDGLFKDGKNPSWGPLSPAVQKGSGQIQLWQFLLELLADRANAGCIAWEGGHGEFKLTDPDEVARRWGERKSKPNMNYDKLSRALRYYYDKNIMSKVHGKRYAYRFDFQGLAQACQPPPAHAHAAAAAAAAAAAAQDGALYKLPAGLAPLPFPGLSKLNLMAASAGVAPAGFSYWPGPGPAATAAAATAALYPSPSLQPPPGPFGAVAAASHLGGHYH
# Procedure, shortened: as §1
# ETV5 = ETV5 (Homo sapiens, UniProt P41161 1-510); conditions: protein: recombinant; tags: N-terminal GST; dsDNA, one strand shown
# Procedure, shortened: as §1
# HSF1 = HSF1 (Homo sapiens, UniProt Q00613 1-529); conditions: protein: recombinant; tags: N-terminal GST; chain copies: 3; dsDNA, one strand shown
# Procedure, shortened: as §1
# SPIC = molecular target: T8, SPIC (Homo sapiens, UniProt Q8N5J4 1-248); conditions: protein: recombinant; tags: N-terminal GST; dsDNA, one strand shown
# T8 sequence: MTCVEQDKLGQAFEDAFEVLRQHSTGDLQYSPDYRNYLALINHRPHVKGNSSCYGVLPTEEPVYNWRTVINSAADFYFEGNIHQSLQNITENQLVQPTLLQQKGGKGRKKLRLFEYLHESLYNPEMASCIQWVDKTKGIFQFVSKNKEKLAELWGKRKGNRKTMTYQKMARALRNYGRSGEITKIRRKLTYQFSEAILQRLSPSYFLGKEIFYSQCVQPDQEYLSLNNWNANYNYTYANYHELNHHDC
# Procedure, shortened: as §1
# ELF4 = ELF4 (Homo sapiens, UniProt Q99607 1-663); conditions: protein: recombinant; tags: N-terminal GST; dsDNA, one strand shown
# Procedure, shortened: as §1
# ELK4 = molecular target: T9, ELK4 (Homo sapiens, UniProt P28324-2 1-405); conditions: protein: recombinant; tags: N-terminal GST; dsDNA, one strand shown
# T9 sequence: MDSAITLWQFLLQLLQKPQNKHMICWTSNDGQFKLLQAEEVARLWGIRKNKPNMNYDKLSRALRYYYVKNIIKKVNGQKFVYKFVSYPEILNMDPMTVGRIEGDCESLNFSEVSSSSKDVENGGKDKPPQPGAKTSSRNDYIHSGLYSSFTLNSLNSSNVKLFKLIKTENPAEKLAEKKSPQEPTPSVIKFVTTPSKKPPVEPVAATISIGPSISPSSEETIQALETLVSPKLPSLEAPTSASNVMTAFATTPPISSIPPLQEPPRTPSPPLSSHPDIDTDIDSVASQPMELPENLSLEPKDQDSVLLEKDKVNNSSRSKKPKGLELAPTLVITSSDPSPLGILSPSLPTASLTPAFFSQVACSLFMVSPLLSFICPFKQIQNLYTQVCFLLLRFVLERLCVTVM
# Procedure, shortened: as §1
# ETV2 = molecular target: T10, ETV2 (Homo sapiens, UniProt O00321 1-342); conditions: protein: recombinant; tags: N-terminal GST; dsDNA, one strand shown
# T10 sequence: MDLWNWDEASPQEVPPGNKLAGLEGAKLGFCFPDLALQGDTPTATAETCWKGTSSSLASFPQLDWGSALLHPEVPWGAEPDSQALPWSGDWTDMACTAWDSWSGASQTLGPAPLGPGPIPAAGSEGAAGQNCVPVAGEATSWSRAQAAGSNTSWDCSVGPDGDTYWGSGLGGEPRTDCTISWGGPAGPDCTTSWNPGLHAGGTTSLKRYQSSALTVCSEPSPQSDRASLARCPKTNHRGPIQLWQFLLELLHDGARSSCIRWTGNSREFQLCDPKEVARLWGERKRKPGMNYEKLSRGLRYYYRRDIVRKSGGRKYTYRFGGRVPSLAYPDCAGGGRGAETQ
# Procedure, shortened: as §1
# ELF3 = molecular target: T11, ELF3 (Homo sapiens, UniProt P78545 1-371); conditions: protein: recombinant; tags: N-terminal GST; dsDNA, one strand shown
# T11 sequence: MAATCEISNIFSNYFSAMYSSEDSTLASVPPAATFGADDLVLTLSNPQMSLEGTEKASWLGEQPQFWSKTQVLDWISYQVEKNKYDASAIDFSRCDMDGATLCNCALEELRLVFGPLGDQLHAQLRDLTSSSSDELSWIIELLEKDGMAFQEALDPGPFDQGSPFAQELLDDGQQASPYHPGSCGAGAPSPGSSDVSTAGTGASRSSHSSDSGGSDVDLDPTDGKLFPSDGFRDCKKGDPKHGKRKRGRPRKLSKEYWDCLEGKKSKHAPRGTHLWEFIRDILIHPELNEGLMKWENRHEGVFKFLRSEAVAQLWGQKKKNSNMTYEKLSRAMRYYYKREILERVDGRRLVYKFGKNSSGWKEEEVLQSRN
# Procedure, shortened: as §1
# CRX = CRX (Homo sapiens, UniProt O43186 1-299); conditions: protein: recombinant; tags: N-terminal GST; dsDNA, one strand shown
# Procedure, shortened: as §1
# ETV1 = ETV1 (Homo sapiens, UniProt P50549 1-477); conditions: protein: recombinant; tags: N-terminal GST; dsDNA, one strand shown
# Procedure, shortened: as §1
# Sequence of CRX (O43186 whole entry): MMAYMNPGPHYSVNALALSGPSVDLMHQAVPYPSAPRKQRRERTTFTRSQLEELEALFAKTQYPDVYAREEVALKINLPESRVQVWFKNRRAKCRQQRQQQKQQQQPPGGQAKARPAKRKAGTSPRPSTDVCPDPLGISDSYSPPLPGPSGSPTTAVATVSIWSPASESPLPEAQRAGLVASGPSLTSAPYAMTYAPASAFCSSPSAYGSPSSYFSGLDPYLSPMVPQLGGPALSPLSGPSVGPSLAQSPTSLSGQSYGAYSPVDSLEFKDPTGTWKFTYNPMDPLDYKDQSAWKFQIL
# Sequence of ETV5 (P41161 whole entry): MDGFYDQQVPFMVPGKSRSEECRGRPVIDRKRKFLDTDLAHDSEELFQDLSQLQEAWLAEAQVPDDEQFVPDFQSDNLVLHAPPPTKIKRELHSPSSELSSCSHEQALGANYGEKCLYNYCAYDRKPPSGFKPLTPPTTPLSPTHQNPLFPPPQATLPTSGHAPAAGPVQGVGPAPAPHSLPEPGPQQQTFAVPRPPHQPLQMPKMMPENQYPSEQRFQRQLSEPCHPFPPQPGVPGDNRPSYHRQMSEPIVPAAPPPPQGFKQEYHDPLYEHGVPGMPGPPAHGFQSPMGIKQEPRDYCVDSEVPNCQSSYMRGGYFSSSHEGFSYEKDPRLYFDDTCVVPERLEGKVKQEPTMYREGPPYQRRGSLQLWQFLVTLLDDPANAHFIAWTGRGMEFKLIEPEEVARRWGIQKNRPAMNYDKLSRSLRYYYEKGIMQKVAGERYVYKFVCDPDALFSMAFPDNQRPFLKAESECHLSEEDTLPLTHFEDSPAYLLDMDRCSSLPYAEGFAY
# Sequence of ETV1 (P50549 whole entry): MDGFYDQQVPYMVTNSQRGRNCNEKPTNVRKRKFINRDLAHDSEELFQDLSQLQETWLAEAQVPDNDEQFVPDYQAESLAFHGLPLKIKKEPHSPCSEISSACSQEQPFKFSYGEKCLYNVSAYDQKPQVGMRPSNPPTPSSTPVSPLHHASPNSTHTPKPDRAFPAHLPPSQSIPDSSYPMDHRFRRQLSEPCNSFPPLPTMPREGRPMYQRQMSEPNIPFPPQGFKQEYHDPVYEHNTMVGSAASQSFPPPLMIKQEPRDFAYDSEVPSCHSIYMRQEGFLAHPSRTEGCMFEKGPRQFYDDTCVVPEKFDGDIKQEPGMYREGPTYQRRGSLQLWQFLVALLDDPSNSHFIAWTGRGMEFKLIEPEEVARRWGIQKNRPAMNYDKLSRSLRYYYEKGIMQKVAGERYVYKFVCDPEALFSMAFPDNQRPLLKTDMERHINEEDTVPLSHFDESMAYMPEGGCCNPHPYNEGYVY
# Sequence of ELF1 (P32519 whole entry): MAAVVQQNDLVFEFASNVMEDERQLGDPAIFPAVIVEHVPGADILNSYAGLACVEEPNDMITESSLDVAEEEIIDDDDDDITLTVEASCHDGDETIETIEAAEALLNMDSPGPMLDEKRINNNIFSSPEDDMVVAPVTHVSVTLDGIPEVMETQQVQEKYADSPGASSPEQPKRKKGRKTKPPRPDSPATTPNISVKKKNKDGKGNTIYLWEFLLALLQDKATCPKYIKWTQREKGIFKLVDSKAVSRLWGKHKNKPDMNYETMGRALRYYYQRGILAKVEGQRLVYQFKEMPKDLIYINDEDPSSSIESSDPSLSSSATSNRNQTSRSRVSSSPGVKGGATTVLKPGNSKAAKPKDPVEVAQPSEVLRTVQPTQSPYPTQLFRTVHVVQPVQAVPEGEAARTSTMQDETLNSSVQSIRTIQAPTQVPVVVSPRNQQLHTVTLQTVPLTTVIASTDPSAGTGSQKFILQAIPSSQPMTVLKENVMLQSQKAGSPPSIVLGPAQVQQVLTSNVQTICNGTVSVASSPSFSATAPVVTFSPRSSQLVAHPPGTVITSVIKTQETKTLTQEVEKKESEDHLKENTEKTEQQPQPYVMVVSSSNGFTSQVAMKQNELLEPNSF
# Sequence of HSF1 (Q00613 whole entry): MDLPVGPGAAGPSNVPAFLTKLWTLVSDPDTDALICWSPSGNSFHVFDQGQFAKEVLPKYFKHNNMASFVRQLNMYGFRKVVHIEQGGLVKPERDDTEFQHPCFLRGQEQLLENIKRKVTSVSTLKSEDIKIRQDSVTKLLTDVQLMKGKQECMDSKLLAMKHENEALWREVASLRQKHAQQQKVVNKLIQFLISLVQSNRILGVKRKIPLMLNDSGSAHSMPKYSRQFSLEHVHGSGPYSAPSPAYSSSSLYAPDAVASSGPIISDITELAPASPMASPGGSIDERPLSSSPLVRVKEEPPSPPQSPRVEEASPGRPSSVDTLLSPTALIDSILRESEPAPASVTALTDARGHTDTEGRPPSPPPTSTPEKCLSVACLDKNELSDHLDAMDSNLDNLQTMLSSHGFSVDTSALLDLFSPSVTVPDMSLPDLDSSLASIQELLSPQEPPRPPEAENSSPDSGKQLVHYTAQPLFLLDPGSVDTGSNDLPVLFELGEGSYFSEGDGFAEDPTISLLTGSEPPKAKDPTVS
# Sequence of SPIB (Q01892 whole entry): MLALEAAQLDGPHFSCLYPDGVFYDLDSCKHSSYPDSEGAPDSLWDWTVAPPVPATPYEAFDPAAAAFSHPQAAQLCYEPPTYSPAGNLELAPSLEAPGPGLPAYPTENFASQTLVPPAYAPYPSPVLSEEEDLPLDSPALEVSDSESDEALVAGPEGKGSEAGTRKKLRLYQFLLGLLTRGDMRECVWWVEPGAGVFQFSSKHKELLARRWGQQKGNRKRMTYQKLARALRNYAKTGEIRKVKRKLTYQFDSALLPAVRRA
# Sequence of ELF4 (Q99607 whole entry): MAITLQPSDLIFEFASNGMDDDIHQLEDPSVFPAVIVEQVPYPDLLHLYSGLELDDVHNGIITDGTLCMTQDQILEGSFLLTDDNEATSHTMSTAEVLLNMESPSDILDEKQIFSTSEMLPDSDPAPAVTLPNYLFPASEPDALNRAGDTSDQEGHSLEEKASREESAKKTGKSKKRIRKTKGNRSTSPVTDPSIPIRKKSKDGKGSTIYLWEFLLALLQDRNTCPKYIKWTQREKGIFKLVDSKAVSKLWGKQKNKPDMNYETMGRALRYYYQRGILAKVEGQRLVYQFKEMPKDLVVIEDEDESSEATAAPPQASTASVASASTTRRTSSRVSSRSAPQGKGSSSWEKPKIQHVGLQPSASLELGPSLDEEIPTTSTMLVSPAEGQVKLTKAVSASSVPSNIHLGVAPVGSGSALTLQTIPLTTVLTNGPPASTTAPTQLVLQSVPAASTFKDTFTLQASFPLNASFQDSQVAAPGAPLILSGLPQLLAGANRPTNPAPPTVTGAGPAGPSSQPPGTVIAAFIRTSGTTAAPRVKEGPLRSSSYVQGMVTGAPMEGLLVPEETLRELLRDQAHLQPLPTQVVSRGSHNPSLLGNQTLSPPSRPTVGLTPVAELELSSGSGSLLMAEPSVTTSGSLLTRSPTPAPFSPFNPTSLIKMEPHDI
sequence,measurement,setting,value
CCTAAA,binding signal,FLI1,"1.35 fold enrichment (6-mer frequency, TF over GST control)"
same,binding signal,ELK1,"1.26 fold enrichment (6-mer frequency, TF over GST control)"
same,binding signal,GABPA,"1.25 fold enrichment (6-mer frequency, TF over GST control)"
same,binding signal,ERG,"1.37 fold enrichment (6-mer frequency, TF over GST control)"
same,binding signal,ELF1,"1.34 fold enrichment (6-mer frequency, TF over GST control)"
same,binding signal,EHF,"1.28 fold enrichment (6-mer frequency, TF over GST control)"
same,binding signal,SPI1,"1.25 fold enrichment (6-mer frequency, TF over GST control)"
same,binding signal,SPIB,"1.26 fold enrichment (6-mer frequency, TF over GST control)"
same,binding signal,ELK3,"1.4 fold enrichment (6-mer frequency, TF over GST control)"
same,binding signal,FEV,"1.27 fold enrichment (6-mer frequency, TF over GST control)"
same,binding signal,ETV5,"1.33 fold enrichment (6-mer frequency, TF over GST control)"
same,binding signal,HSF1,"1.37 fold enrichment (6-mer frequency, TF over GST control)"
same,binding signal,SPIC,"1.32 fold enrichment (6-mer frequency, TF over GST control)"
same,binding signal,ELF4,"1.35 fold enrichment (6-mer frequency, TF over GST control)"
same,binding signal,ELK4,"1.29 fold enrichment (6-mer frequency, TF over GST control)"
same,binding signal,ETV2,"1.25 fold enrichment (6-mer frequency, TF over GST control)"
same,binding signal,ELF3,"1.4 fold enrichment (6-mer frequency, TF over GST control)"
same,binding signal,CRX,"1.61 fold enrichment (6-mer frequency, TF over GST control)"
same,binding signal,ETV1,"1.31 fold enrichment (6-mer frequency, TF over GST control)"
